Measured values as given in the supplement of paper PMC10515830.
Structures can show the parent of a compound that is named as a salt.

Tests used:
Conditions in all cases: 10 µM; exposure time 6 h
[1] = test system: Danio rerio larvae (5 dpf); assay: difference in excitability vs DMSO (percentage points); higher = more excitable than DMSO
Method in brief: (§1)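 Wild-type zebrafish larvae at 5 dpf were kept in 96-well plates and exposed for 6 h to 100 µL egg water holding library compound at a final concentration of 10 µM. From 3 h into exposure, the plates were held at 28.5 ℃ and photographed every 6 s through a 3-h programme of moving lines and 100 ms, 400Hz tones. Each behaviour was scored by Z-LaP Tracker, a DeepLabCut model, and averaged over 48 larvae per compound. Every value gives the compound mean minus the vehicle control mean, in percentage points.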

[2] = test system: Danio rerio larvae (5 dpf); assay: difference in startle response vs DMSO (percentage points); higher = stronger startle than DMSO
Method in brief: as §1

[3] = test system: Danio rerio larvae (5 dpf); assay: difference in activity during first hour vs DMSO (percentage points); higher = more activity than DMSO
Method in brief: as §1

[4] = test system: Danio rerio larvae (5 dpf); assay: difference in habituation to acoustic stimuli vs DMSO (percentage points); higher = more habituation than DMSO
Method in brief: as §1

[5] = test system: Danio rerio larvae (5 dpf); assay: difference in combined optomotor response to red, green and blue moving lines vs DMSO (percentage points); higher = stronger optomotor response than DMSO
Method in brief: as §1

| SMILES | difference in excitability [1] | difference in startle response [2] | difference in activity during first hour [3] | difference in habituation to acoustic stimuli [4] | difference [5] |
| --- | --- | --- | --- | --- | --- |
| Cc1nc(Nc2ncc(C(=O)Nc3c(C)cccc3Cl)s2)cc(N2CCN(CCO)CC2)n1 [Dasatinib] | 11.4 | -1.6 | -4.95 | 1.58 | -0.962 |
| CCCCCOc1ccc(-c2cc(-c3ccc(C(=O)N[C@H]4C[C@@H](O)[C@@H](O)NC(=O)[C@@H]5[C@@H](O)[C@@H](C)CN5C(=O)[C@H]([C@H](O)CC(N)=O)NC(=O)[C@H]([C@H](O)[C@@H](O)c5ccc(O)c(OS(=O)(=O)O)c5)NC(=O)[C@@H]5C[C@@H](O)CN5C(=O)[C@H]([C@@H](C)O)NC4=O)cc3)no2)cc1 [Micafungin (sodium salt)] | -4.69 | -8.33 | 19.8 | -1.44 | -1.06 |
| C=C1CC[C@H](O)C/C1=C/C=C1\CCC[C@]2(C)[C@@H]([C@H](C)CCCC(C)(C)O)CC[C@@H]12 [25-hydroxy Vitamin D3] | 4.23 | -8.24 | 8.17 | -5.95 | -5 |
| CC(C)C[C@H](NC(=O)[C@H](Cc1ccccc1)NC(=O)c1cnccn1)B(O)O [Bortezomib] | 2.69 | 2.81 | 3.67 | -1.33 | -0.842 |
| Cc1cc(C2CCCCC2)n(O)c(=O)c1 [Ciclopirox] | 3.8 | -2.37 | 8.43 | 5.39 | 8.2 |
| CCNC(=O)CCC/C=C\C[C@@H]1[C@@H](/C=C/[C@@H](O)CCc2ccccc2)[C@H](O)C[C@@H]1O [17-phenyl trinor Prostaglandin F2α ethyl amide] | 12.5 | -5.26 | 14.8 | -0.264 | 7.13 |
| O=C(O)c1cc(/N=N/c2ccc(O)c(C(=O)O)c2)ccc1O [Olsalazine (sodium salt)] | -2.93 | 2.86 | 0.738 | -4.79 | -8.04 |
| O=C(c1cc(Cc2n[nH]c(=O)c3ccccc23)ccc1F)N1CCN(C(=O)C2CC2)CC1 [Olaparib] | -5.41 | -4.44 | 2.13 | -3.55 | 4.86 |
| CCCCCCCCCCC[C@@H](C[C@@H]1OC(=O)[C@H]1CCCCCC)OC(=O)[C@H](CC(C)C)NC=O [Orlistat] | 0.283 | 0.288 | 10.8 | 3.74 | 2.67 |
| CCCN1CCCC[C@H]1C(=O)Nc1c(C)cccc1C [(-)-Ropivacaine (hydrochloride hydrate)] | -4.41 | -2.15 | 7.62 | -1.06 | 1.37 |
| CCN1CCN(C(=O)N[C@@H](C(=O)N[C@@H]2C(=O)N3[C@@H]2SC(C)(C)[C@@H]3C(=O)O)c2ccccc2)C(=O)C1=O [Piperacillin (sodium salt)] | 2.92 | 2.6 | 14.2 | -3.02 | 5.57 |
| CNC(=O)c1ccccc1Sc1ccc2c(/C=C/c3ccccn3)n[nH]c2c1 [Axitinib] | 4.07 | 1.36 | -1.06 | -0.505 | 6.84 |
| CCCCC(C)(O)C/C=C/[C@H]1[C@H](O)CC(=O)[C@@H]1CCCCCCC(=O)OC (mixture of isomers) [Misoprostol] | 9.78 | 0.222 | -2.79 | 7.1 | -1.41 |
| Cc1ccsc1C(=CCCN1CCC[C@@H](C(=O)O)C1)c1sccc1C [Tiagabine (hydrochloride)] | 6.86 | 2.66 | 17.9 | 5.1 | -1.64 |
| OC(CNCC(O)C1CCc2cc(F)ccc2O1)C1CCc2cc(F)ccc2O1 (stereo not given) [Nebivolol (hydrochloride)] | 9.49 | -4.14 | 2.55 | -2.7 | -10.6 |
| CCCCc1oc2ccccc2c1C(=O)c1cc(I)c(OCCN(CC)CC)c(I)c1 [Amiodarone (hydrochloride)] | 8.93 | -3.14 | 8.93 | -15.9 | -11.8 |
| CCN(CC)C(=S)SSC(=S)N(CC)CC [Disulfiram] | 12.2 | -15.9 | 38.4 | -13 | -9.71 |
| C[C@@H](O)[C@H]1C(=O)N2C(C(=O)O)=C(S[C@@H]3CN[C@H](C(=O)Nc4cccc(C(=O)O)c4)C3)[C@H](C)[C@H]12 [Ertapenem (sodium salt)] | 3.87 | 3.36 | 14.7 | 7.59 | 3.82 |
| NCCS [Cysteamine (hydrochloride)] | 4.79 | 3.78 | 3.89 | 0.254 | 14.5 |
| Cc1ccc(C(=O)c2ccc(CC(=O)O)n2C)cc1 [Tolmetin (sodium salt hydrate)] | -2.25 | 2.51 | 13.8 | 1.94 | 7.94 |
| COC1=CC(=O)C[C@@H](C)[C@]12Oc1c(Cl)c(OC)cc(OC)c1C2=O [Griseofulvin] | 3.76 | 5.64 | 19.9 | 2.87 | 8.4 |

| SMILES | difference in excitability [1] | difference in startle response [2] | difference in activity during first hour [3] | difference in habituation to acoustic stimuli [4] | difference [5] |
| --- | --- | --- | --- | --- | --- |
| COc1cc2c(cc1OC)[C@@H](Cc1cc(OC)c(OC)c(OC)c1)[N+](C)(CCCOC(=O)CC/C=C/CCC(=O)OCCC[N+]1(C)CCc3cc(OC)c(OC)cc3[C@H]1Cc1cc(OC)c(OC)c(OC)c1)CC2 (stereo not given in full) [Mivacurium (chloride)] | 19.5 | -7.63 | -16.7 | 4.16 | 5.12 |
| CN(C)CCC=C1c2ccccc2C=Cc2ccccc21 [Cyclobenzaprine (hydrochloride)] | 17.5 | -6.94 | 6.26 | -8.81 | 14.9 |
| CC(=O)CCCCn1c(=O)c2c(ncn2C)n(C)c1=O [Pentoxifylline] | 11.4 | 2.26 | 8.3 | 4.08 | 6.01 |
| CCO/N=C(\C(=O)N[C@@H]1C(=O)N2C(C(=O)[O-])=C(Sc3nc(-c4cc[n+](C)cc4)cs3)CS[C@H]12)c1nsc(NP(=O)(O)O)n1 | 2.56 | 0.685 | 4.29 | -3.93 | -5.35 |
| CC[C@H](C)C(=O)O[C@H]1C[C@H](O)C=C2C=C[C@H](C)[C@H](CC[C@@H](O)C[C@@H](O)CC(=O)O)[C@H]21 [Pravastatin (sodium salt)] | 1.5 | 5.8 | 9.55 | -2.28 | 1.82 |
| CC(=O)O[C@]1(C(C)=O)CC[C@H]2[C@@H]3CCC4=CC(=O)CCC4=C3[C@@H](c3ccc(N(C)C)cc3)C[C@@]21C [Ulipristal Acetate] | 4.89 | -8.5 | -5.48 | 5.46 | -10.6 |
| CN(C)CCC[C@@]1(c2ccc(F)cc2)OCc2cc(C#N)ccc21 [Escitalopram] | 12.5 | -1.37 | -18.9 | 1.61 | 1.8 |
| COc1ccc2c(c1)c(CC(=O)O)c(C)n2C(=O)c1ccc(Cl)cc1 [Indomethacin] | -1.03 | 1.79 | 2.47 | 6.54 | 1.47 |
| Cn1c(=O)c2[nH]cnc2n(C)c1=O [Oxtriphylline] | -4.32 | 6.97 | -0.101 | 1.02 | -3.12 |
| COc1ccccc1OCC(O)CO (stereo not given) [Guaifenesin] | 1.91 | -2.97 | 10.9 | 3.83 | 6.79 |
| CCCCCCCCCCCCCCCCCCCCCCO [Docosanol] | 3.23 | 1.61 | -0.528 | -2.06 | 0.854 |
| Nc1cc(-c2ccncc2)c[nH]c1=O [Amrinone] | -0.366 | 5.87 | -4.08 | 9.44 | 0.366 |
| O=C(O)CCCN1CCC(O[C@@H](c2ccc(Cl)cc2)c2ccccn2)CC1 [Bepotastine (besylate)] | 13.3 | 3.74 | 0.00178 | 0.195 | 1.29 |
| CC(=O)OC(C)C[N+](C)(C)C (stereo not drawn) [Acetyl-β-methylcholine (chloride)] | 1.77 | 1.22 | 3.93 | 15 | 1.43 |
| CCCC1O[C@@H]2C[C@H]3[C@@H]4CCC5=CC(=O)C=C[C@]5(C)[C@H]4[C@@H](O)C[C@]3(C)[C@]2(C(=O)CO)O1 (stereo not given in full) [Budesonide] | 4.9 | -3.47 | 4.24 | -2.87 | 12.5 |
| CC12CC3CC(C)(C1)CC(N)(C3)C2 [Memantine (hydrochloride)] | 4.15 | -1.38 | 1.52 | 2.49 | 3.21 |
| CCN(CC)CCNC(=O)c1c(C)[nH]c(/C=C2\C(=O)Nc3ccc(F)cc32)c1C [Sunitinib (malate)] | 17.6 | -2.13 | -4 | 0.523 | -0.123 |
| CCC(=O)O[C@]1(C(=O)SCF)[C@H](C)C[C@H]2[C@@H]3C[C@H](F)C4=CC(=O)C=C[C@]4(C)[C@@]3(F)[C@@H](O)C[C@@]21C [Fluticasone Propionate] | -4.47 | -3.21 | 11.5 | 1.17 | 14.7 |
| C=C1/C(=C\C=C2/CCC[C@]3(C)[C@@H]([C@H](C)/C=C/[C@@H](O)C4CC4)CC[C@@H]23)C[C@@H](O)C[C@@H]1O [Calcipotriol (hydrate)] | 15.4 | -5.26 | 0.435 | -0.975 | 5.42 |
| Cc1cn(-c2cc(NC(=O)c3ccc(C)c(Nc4nccc(-c5cccnc5)n4)c3)cc(C(F)(F)F)c2)cn1 [Nilotinib] | 28.8 | -3.62 | -6.05 | -1.02 | -2.49 |
| CN(CCOc1ccc(NS(C)(=O)=O)cc1)CCc1ccc(NS(C)(=O)=O)cc1 [Dofetilide] | -1.01 | -4.06 | 7.17 | 7 | 7.94 |
